From PubChem BioAssay
This is a sample that favours compounds with a hit; in the whole collection about 19% have one here.
IL-1B inflam inh – inflammasome signaling inhibition, IL-1 beta readout | THP-1 LPS/ATP IL-1B secretion, AlphaLISA, 16 h; stronger effect = lower value | activity change, % at 57.5 µM | 4.7% of 360,000 active; in the data active means activity change below about -50%; inconclusive means mostly about -30% to -49%
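Secreted IL-1B measured by AlphaLISA bead assay after 16 h compound exposure of THP-1 cells; compounds (final up to 57.5 uM) added 1 h before LPS (250 ng/mL) and ATP (1.25 mM) stimulation; lower signal means less secretion.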
DT40 TDP1 CPT – growth inhibition of DT40 Tdp1-/-;hTDP1 cells with camptothecin (screen for TDP1 inhibitors) | chicken DT40 Tdp1-/-;hTDP1 cells + 20 nM CPT, ATP luminescence, 48 h | AID 686979 | 12% of 420,000 active | Potency, µM (doses to about 46.2 µM), for inactives: top-dose activity change, negative = growth inhibition, hits mostly inhibitors; further: potency means the concentration at half of the fitted maximal effect; nearly all actives have a fitted effect of over 55% in size
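Chicken DT40 Tdp1-/- cells complemented with human TDP1, 400 cells/well, exposed to compounds plus 20 nM camptothecin for at least 48 h at 37 C; viability read as ATP content by CellTiter-Glo luminescence.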
HT1080 IDH1KD tx – HT-1080 IDH1 knockdown cell toxicity (counter line); HT-1080 IDH1 knockdown viability, ATP luminescence, 48 h; Potency, µM (top dose mostly 46.1 µM), for the others: top-dose activity, negative = toxicity, most hits filed as cytotoxic; 2% of 360,000 active;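 further: potency means the concentration at half of the fitted maximal effect; 0% = DMSO wells and -100% = cell-free medium wells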
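Luminescent ATP read-out (CellTiter-Glo, 10 min at room temperature) after 48 h compound exposure at 37 °C gave viability of IDH1-knockdown HT-1080 cells. Activity was normalised to DMSO and cell-free wells, then fitted as concentration-response curves.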
TDP1 cell noCPT – qHTS for Inhibitors of human tyrosyl-DNA phosphodiesterase 1 (TDP1): qHTS in cells in absence of CPT; DT40 Tdp1-/- hTDP1 cells, no CPT, ATP luminescence, 48 h; Potency, µM (highest dose often 46.2 µM), for the others: at the highest dose activity change, negative = growth inhibition, most hits filed as inhibitors; 15% of 420,000 active; AID 686978, 2013; further: potency means the concentration at half of the fitted maximal effect; nearly all actives have a fitted effect of over 55% in size
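Seeded 400 DT40-hTDP1 cells/well (vehicle DMSO, no 20 nM CPT); pinned compounds; ≥48 hr at 37 °C; CellTiter-Glo luminescence as viability measure.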
HT1080NT lethal – kills 2HG-producing HT-1080-NT fibrosarcoma cells; HT-1080-NT fibrosarcoma viability, CellTiter-Glo ATP luminescence, 48 h; Potency, µM (highest dose often 46.1 µM), for inactives: at the highest dose activity, negative = less viability, hits mostly cytotoxic; 1.6% of 360,000 active;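 further: NT is the 2HG producing partner of a matched IDH1 knockdown line; potency means the concentration at half of the fitted maximal effect; 0% = DMSO-treated cells and -100% = media-only wells without cells; nearly all actives have a fitted effect of over 55% in size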
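Fibrosarcoma NT cells, 750 per well in 5% FBS RPMI, were exposed to compound for 48 hours. Viability: CellTiter-Glo luminescence.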
Numbers without * were called inactive; ? = inconclusive; . = no result shown. Unless noted, the call rests on the fitted dose curve; in most records, active means well fitted curve in the direction sought with a large enough effect; inconclusive means small, poorly fitted or top-dose-only effect, or another doubt; inactive means no such curve, though single readings can be large; an effect the other way counts as inactive or inconclusive. Unless noted, on the % scale 0 is the no-effect control and ±100 the full control effect.

SMILES | IL-1B inflam inh | DT40 TDP1 CPT | HT1080 IDH1KD tx | TDP1 cell noCPT | HT1080NT lethal
COc1ccccc1Oc1nc2ccccn2c(=O)c1/C=C(\C#N)C(=O)Nc1c(C)n(C)n(-c2ccccc2)c1=O | . | 4.3% | -14.7% | -16.7% | 3.1%
O=C(C[n+]1cc(-c2ccc(Cl)cc2)n2c1CCCCC2)c1ccccc1 | -61.7* | 6.51µM* | -14.0% | 6.51µM* | -6.5%
Cc1ccc(C(=O)N[C@H](C(=O)Nc2ccc(N3CCOCC3)cc2)C(C)C)cc1 | 5.1 | -22.9% | 1.0% | -1.1% | 2.5%
COc1ccccc1NC(=O)Nc1nc(CC(=O)NC2CCCC2)cs1 | -8.4 | ? | -3.2% | 16.4µM* | 7.4%
Cc1nn(-c2ccccc2)c(N2CCCC2)c1/C=N/NC(=S)Nc1ccc(F)cc1 | -12.3 | 5.8µM* | 0.0% | 8.2µM* | -3.3%
CC(=O)c1cccc(NC(=O)c2cc(=O)[nH]c3ccccc23)c1 | 5.3 | -23.4% | 8.5% | -28.4% | -1.1%
CCN(C(=O)COC(=O)c1ccc(C=O)cc1)c1c(N)n(Cc2ccccc2)c(=O)[nH]c1=O | 58.2 | 9.8% | 13.0% | 0.5% | 0.4%
CCOc1ccc2oc(=O)cc(CN3CCN(c4cc(C)ccc4C)CC3)c2c1 | . | 14.6µM* | . | 16.4µM* | .
CCOC(=O)CSC1=C(C#N)C(c2ccc3c(c2)OCO3)CC(=O)N1 (stereo not given) | -7.5 | ? | 9.2µM* | 20.6µM* | 16.4µM*
CCCCS(=O)(=O)N1CCCC(C(=O)Oc2ccc(Cl)cc2)C1 (stereo not given) | 9.4 | 0.4% | 11.8% | -15.3% | 9.7%
Nc1c(Cl)ncnc1N/N=C/c1cccnc1 | . | 4.7% | -0.3% | 2.0% | -1.9%
CN(C)c1ccc(C(C(=O)NCC2CCCO2)N(C(=O)c2snc(C(N)=O)c2N)c2ccccc2)cc1 (stereo not given) | -2.8 | ? | 10.9% | ? | 11.5%
COc1ccc(Cl)cc1NC(=O)c1c(NCc2ccc(C)o2)sc2c1CCC(C)C2 (stereo not given) | . | ? | . | 16.4µM* | .
CC1(C(=O)NCC2CCOCC2)Cc2c(-c3cccc(C(F)(F)F)c3)ccnc2O1 (stereo not given) | 72.4 | 5.17µM* | 3.66µM* | 3.26µM* | ?
COCCn1c(=O)sc2ccccc2c1=O | 64.7 | 20.6µM* | 12.3% | ? | ?
CCN(CC)CCN(C(=O)c1ccc2c(c1)CCCC2)c1nc2cc(OC)c(OC)cc2s1 | -81.8* | 23.1µM* | -12.5% | -25.0% | -1.5%
Cc1ccc(S(=O)(=O)c2nc(-c3ccccc3Cl)oc2N2CCN(C)CC2)cc1 | -66.5* | ? | 1.9% | 23.1µM* | -3.1%
COc1ccc(-c2c(-c3ccsc3)oc(=O)c3cc(OC)c(OC)cc23)cc1 | 39.8 | ? | 9.1% | ? | 12.8%
Cc1cccc(CS(=O)(=O)Cc2ccc(C(=O)NC3CCCCC3)o2)c1 | -5.3 | -16.8% | -2.1% | -14.4% | -5.0%
Cc1cccc(OCc2nnc(SCC(=O)Nc3ccc(C)cc3C)o2)c1 | . | -20.9% | . | ? | .
Cc1ccc(S(=O)(=O)N[C@@H](Cc2ccccc2)C(=O)N2CCC[C@@H]2C(=O)O)cc1 | 5.0 | -0.2% | 12.0% | -6.5% | 14.6%
COC(=O)c1c(NC(=O)COc2ncnc3ccccc23)sc(C)c1C | 1.4 | ? | 0.5% | 25.9µM* | 0.4%
CCCC(=O)N1CCN(c2ccc(NC(=O)c3cccs3)cc2Cl)CC1 | -84.4* | -25.2% | 1.6% | -15.6% | -3.5%
COc1ccc2cc(CCNC(=O)c3ccc4c(c3)OCO4)c(=O)[nH]c2c1 | -11.4 | ? | -5.0% | ? | -7.0%
CC1CCCN(C(=O)Cn2c(=O)n(CC3CCC(C(=O)NC(C)C)CC3)c(=O)c3sccc32)C1 (stereo not given) | . | -29.0% | . | -18.3% | .
SMILES | IL-1B inflam inh | DT40 TDP1 CPT | HT1080 IDH1KD tx | TDP1 cell noCPT | HT1080NT lethal
CC(C)CCNC(=O)C1(O)c2ccccc2NC(=O)N1c1ccc(Cl)cc1 (stereo not given) | -10.3 | 10.1% | 22.9% | -2.2% | 16.2%
N#CC1=C(N)Oc2cc(N)ccc2C1c1cccc(Br)c1 (stereo not given) | 32.0 | 2.91µM* | ? | 1.46µM* | ?
O=C(c1ccc2c(c1)N(Cc1cccc(Cl)c1)C(=O)c1ccccc1S2(=O)=O)N1CCc2ccccc21 | . | 2.06µM* | . | 1.64µM* | .
CC(=O)Oc1c(C)c(=O)n(C)c2ccccc12 | -89.1* | -14.5% | -19.7% | -1.6% | 12.9%
COCCCNC(=O)c1c[nH]c2ccc(S(=O)(=O)N(C)c3ccccc3C)cc2c1=O | 21.2 | ? | 9.7% | ? | 3.1%
N#C/C(=C\c1c(N2CCCCC2)nc2ccccn2c1=O)S(=O)(=O)c1ccccc1 | -26.8 | 3.2% | -14.9% | ? | -7.1%
Cc1cc(C)c(C(=O)COC(=O)C2CCN(c3ccc(C(F)(F)F)cn3)CC2)c(C)c1 | 21.3 | ? | -1.0% | ? | 6.3%
CCOc1cc(/C=N/N=C(N)N)ccc1OCc1ccc(Cl)cc1 | -108.4* | 14.6µM* | ? | 16.4µM* | ?
COC(=O)c1ccc(OCC(O)CN(CC(C)C)CC(C)C)cc1 (stereo not given) | 10.1 | ? | -10.2% | 29.1µM* | -8.4%
COc1cccc(N2CCN(C(=O)Cn3ncc4c3-c3ccccc3OC4)CC2)c1 | . | -24.0% | . | 23.1µM* | .
Clc1cccc(Cl)c1Cn1cnc2c(N3CCCCCC3)ncnc21 | -73.8* | 18.4µM* | -4.0% | 10µM* | -5.9%
C#CCn1c(=NC(=O)CN2C(=O)CCC2=O)sc2cccc(OC)c21 | 15.4 | -2.8% | -1.0% | ? | 6.0%
CC1CCCN(C(=O)C2CCN(S(=O)(=O)c3cccc4nonc34)CC2)C1 (stereo not given) | 19.2 | 2.0% | 8.9% | -24.2% | 4.8%
CCOC(=O)c1c(-c2ccccc2)c2cc(OC)ccc2n1CCCN(C)C | -50.4* | ? | -3.8% | ? | -17.3%
COc1cc(C(C)=O)ccc1OCC(O)CN1CCN(c2ccc(C)c(C)c2)CC1 (stereo not given) | 8.9 | -8.7% | -20.2% | -23.8% | -4.0%
CCOC(=O)c1cc2ccccc2n1C1CCN(CCc2ccccc2)CC1 | -18.9 | 9.2µM* | ? | 7.31µM* | ?
CCNC(=O)c1cc2c(=O)n3cccc(C)c3nc2n(Cc2ccc(C)cc2)c1=N | 13.3 | 18.4µM* | -6.6% | 16.4µM* | -8.3%
CC(C)(C)c1ccc(C(=O)Nc2ccc(C(=O)N3CCCC3)cc2)cc1 | -1.8 | 20.6µM* | -21.0% | 23.1µM* | -4.4%
CC1=C(O)C(=O)C(c2c(C)cc(C)c(Br)c2C)=C(O)C1=O | 15.7 | ? | ? | ? | ?
